From PubChem BioAssay (NCI)
Compounds without any hit were thinned out: in the full panel of roughly 83,000, 20% have a hit.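 Method: cells in 96-well plates; compound added at one concentration; 48 h incubation; percent growth measured; values under 10 scored active.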 Active and inactive are the calls of the source.

Each compound was assayed on NCI-H322M lung (assay: NCI-60 one-dose screen, 48 h (100 = growth as untreated, 0 = no growth, -100 = all killed)). Conditions: 10 µM unless noted.
Description: Growth inhibition of the NCI-H322M human Non-Small Cell Lung tumor cell line is measured as a screen for anti-cancer activity. Cells are grown in 96 well plates and exposed to the test compound for 48 hours. Compounds are tested at a single concentration, which is 10^-5 M for most compounds. The reported endpoint is percent growth (GI% or GIPRCNT), where numbers from 0 - 100% represent growth inhibition, and numbers from -100% - 0 represent cell death. For example, a value of 40 represents 60% growth inhibition. A value of 0 means no net growth occurred over the course of the experiment. A value of -40 indicates 40% of cells at the beginning of the experiment died by the end of the experiment. A value of -100 means all cells are dead at the end of the experiment.
NCI-60 Human Tumor Cell Lines Screen was performed using the standard one-dose NCI protocol, which is described in more detail at https://dtp.cancer.gov/discovery_development/nci-60/default.htm.
Compounds with GIPRCNT values below 10 were considered active. Activity score was based on GIPRCNT using the following formula: […]
Score is 0 for GIPRCNT values of 100 or above, 50 for GIPRCNT values of 0, and 100 for GIPRCNT values of -100.

Structure (SMILES) | growth
CCCCCCCCCCCCCCCC[N+]1(C)CCN(SN2CC[N+](C)(CCCCCCCCCCCCCCCC)CC2)CC1 | 80.3% (inactive)
CCCCCCNC(=O)Nc1ccc2cc3ccc(NC(=O)NCCCCCC)cc3nc2c1 | 22.8% (inactive)
CCCOC(=O)N[C@H]1CCc2c(Cl)c(OC)c(OC)c(OC)c2-c2ccc(SC)c(=O)cc21 | 31.8% (inactive)
COc1ccc(-c2[nH][nH]c(=O)c2-c2nc3ccccc3s2)cc1 | 100% (inactive)
COc1cc(C2C3CC4CCCC[C@H]4N3[C@@]3(C(=O)Nc4cc(Cl)ccc43)C2C(=O)c2nc3ccccc3[nH]2)cc(OC)c1OC (stereo not given in full) | 88.3% (inactive)
O=C(c1nc2ccccc2[nH]1)C1C(c2ccc(Cl)cc2)C2CC3CCCC[C@H]3N2[C@@]12C(=O)Nc1cc(Cl)ccc12 (stereo not given in full) | 62.2% (inactive)
Oc1ccc(C2c3ccccc3Oc3ccccc32)c2cccnc12 | 24.3% (inactive)
C#Cc1cccc(NC(=O)c2cccc(NC(=O)CCl)c2)c1 | 58.8% [8.25 µM] (inactive)
OC(c1ccc(F)c(C(F)(F)F)c1)c1cnccc1NC1CCCCC1 (stereo not given) | 89.5% (inactive)
Fc1ccc2c(-c3cncn3CCc3ccccc3)c[nH]c2c1 | 91.8% (inactive)
COc1ccc2c(c1)C(=O)CC(c1ccccc1OC)O2 (stereo not given) | 104% (inactive)
CC(=O)Nc1cccc(-c2ccc3c(c2)NC(=O)/C3=C\c2ccc[nH]2)c1 | 40.9% (inactive)
CC1(C)NCCC[C@]2(C)[C@H]3CC(=O)[C@H]4[C@@H]5C[C@](C)(CO)CC[C@]5(C)CC[C@@]4(C)[C@]3(C)CC[C@@H]12 | 98.2% (inactive)
C[C@H](c1nc2ccc(N)cc2[nH]1)[C@H]1CC[C@H]2[C@@H]3CCC4=CC(=O)CC[C@]4(C)[C@H]3CC[C@]12C | 91.7% (inactive)
CC(C)N1C(=O)S/C(=C2/SC(=O)N(C(C)C)C2=O)C1=O | 93.4% (inactive)
CCCCCOc1ccc(/C=N/Nc2cc(C)nc3ccc(Cl)cc23)cc1 | 44.3% (inactive)
CCCNC(=O)Oc1ccc(/C(=C(\C)c2ccccc2)c2ccc(OCCCN(C)C)cc2)cc1 | 81.2% (inactive)
COc1ccc(-c2cnc3c(-c4cccc5ncccc45)cnn3c2)cc1 | 42.7% (inactive)
COc1cc(C2C3=C(COC3=O)N(CCO)c3cc4c(cc32)CCC4)cc(OC)c1OC (stereo not given) | 39.8% (inactive)
CSc1nc2sc3cccc(Cl)c3n2c(=N)c1C#N | 99.8% (inactive)

Structure (SMILES) | growth
CCCCCC(=O)Oc1ccc(/C(=C(\C)c2ccccc2)c2ccc(OCCN3CCCCC3)cc2)cc1 | 83.8% (inactive)
COc1cc2c(c(OC)c1OC)CCC(c1cccc(NC(=O)c3cccc(Br)c3)c1)O2 (stereo not given) | 98.5% (inactive)
CCOC(=O)Oc1c(OC)cc(C(=O)c2ccc(OC)c(OC(=O)CCl)c2OC)cc1OC | 45.2% (inactive)
Cc1cccc(NC(=O)Nc2ccc(-c3ccc4c(c3)NC(=O)/C4=C\c3ccc[nH]3)cc2)c1 | 89.8% (inactive)
Clc1ccc(-c2ccc(CNCC3CCNCC3)o2)c(-c2ccccc2)c1 | -25.7% (active)
COc1cc(C(=O)Nc2cc3c(cc2Oc2cc(C)cc(C)c2)C(=O)N(C)[C@@H](CC(=O)N(C)O)C(=O)N3)c(Br)c(OC)c1OC | -32.5% (active)
O=[N+]([O-])c1ccc(N=Nc2cc(S(=O)(=O)O)c3cccc(S(=O)(=O)O)c3c2O)cc1 | 80.7% (inactive)
O=S(=O)(NCCCNc1nccc(-c2c(-c3cccc(F)c3)nc3sccn23)n1)c1cccc2ccccc12 | 81.6% (inactive)
Cn1ccnc1C(=O)/C=C/c1ccc(CC(=O)NC2CCCCC2)cc1 | 61% (inactive)
COc1ccc(-c2nc(S(=O)(=O)c3ccccc3)c(S(=O)CC(=O)N3CCC(C)CC3)o2)cc1 (stereo not given) | 73.2% (inactive)
CC(=O)[C@H]1CCC/C=C/[C@@H]2C[C@H](O)C[C@H]2[C@H](O)/C=C/C(=O)O1 | 29% (inactive)
COc1cc2oc(-c3cccc(C(=O)Nc4ccccc4)c3)cc(=O)c2c(O)c1OC | 66.4% (inactive)
COc1cc(/C=N/NC(=O)c2cnn3c2NC(c2ccccc2)C3)ccc1OCc1ccccc1 (stereo not given) | 28.6% (inactive)
CC(=O)CCC(=O)OCc1cc(=O)c(O)co1 | 98.2% (inactive)
O=C(CCN1CCCC1)c1ccc([N+](=O)[O-])cc1 | 101% (inactive)
Cc1cc2nc3c4cc([N+](=O)[O-])ccc4n(CCN(C)C)c3nc2cc1C | -15.1% (active)
COc1cc(-c2csc(NC(=O)c3cc(F)cc(C(F)(F)F)c3)n2)cc(OC)c1OC | 68% (inactive)
NS(=O)(=O)c1ccc(CCn2c(SCC(=O)c3ccc(Cl)cc3)nc3ccccc3c2=O)cc1 | 96.3% (inactive)
CCNc1nc2cc(Nc3ccnc4cc(Cl)ccc34)ccc2o1 | 92.9% (inactive)
COc1ccc2[nH]c(O)c(/C=c3/cc4c(c(-c5ccc(F)cc5)n3)=Nc3ccccc3-4)c2c1 | 94% (inactive)
